Assay outcomes as filed in PubChem.
Hits are enriched below; roughly 27% of the tested compounds scored in any of these assays.
sEH activator: increases human soluble epoxide hydrolase activity. activation, % at 2 µM. AID 717. purified human sEH enzymatic activity, activator screen. hit rate 0.04% among 91,000; in the data active = activation above about 37%
sEH inh: blocks human soluble epoxide hydrolase activity; inhibition, % at 2 µM; P34913; hit rate 0.34% among 91,000; AID 707; recombinant human sEH enzymatic activity assay; in the data active = inhibition above about 80%
CYP2C9 activ: CYP2C9 (human) activation; recombinant CYP2C9, luciferin-H conversion, luminescence; active compounds read high; factor 1 = untreated enzyme, 0 = blocked; activation factor at 5 µM; hit rate 1.4% among 96,000;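 active = activation factor of 2 or more for CYP2C9 at a 5 µM dose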;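 also: 0 = sulfaphenazole-blocked wells and 1 = vehicle-only wells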
CYP2C9 inhib: blocks human cytochrome P450 2C9; CYP2C9 Supersomes, luciferin-H conversion, luminescence; hit rate 20% among 96,000; P11712; inhibition, % at 5 µM;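 active = blocking of liver enzyme CYP2C9 beyond about 50% at 5 µM, limit read from the data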
CYP2C19 act: activators of human cytochrome P450 2C19; 96,000 tested, under 10 active; activation factor at 5 µM; recombinant CYP2C19, luciferin-H EGE luminescence; active compounds read high; 0 = fully inhibited enzyme, 1 = untreated enzyme;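 active = activation factor of at least 2 at 5 µM in the primary screen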;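 also: 0 = wells with 2.5 mM tranylcypromine and 1 = vehicle-only wells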
Target sequence (P33261 whole entry, looked up): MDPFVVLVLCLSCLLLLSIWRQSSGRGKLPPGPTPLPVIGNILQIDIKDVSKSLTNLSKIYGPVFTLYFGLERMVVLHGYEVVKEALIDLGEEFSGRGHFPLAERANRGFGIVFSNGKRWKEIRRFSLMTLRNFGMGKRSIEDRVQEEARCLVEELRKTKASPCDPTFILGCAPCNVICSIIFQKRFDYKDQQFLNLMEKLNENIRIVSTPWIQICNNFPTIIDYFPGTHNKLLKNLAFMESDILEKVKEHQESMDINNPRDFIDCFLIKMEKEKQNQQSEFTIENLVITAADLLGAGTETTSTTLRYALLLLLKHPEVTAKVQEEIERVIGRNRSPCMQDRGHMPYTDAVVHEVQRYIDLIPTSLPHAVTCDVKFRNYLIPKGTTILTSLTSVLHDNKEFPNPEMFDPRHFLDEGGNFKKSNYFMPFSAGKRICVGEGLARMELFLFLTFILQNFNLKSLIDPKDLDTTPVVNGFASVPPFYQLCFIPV
CYP2C19 inh: human CYP2C19 inhibition; inhibition, % at 5 µM; CYP2C19 Supersomes, luciferin-H EGE luminescence, 30 min; hit rate 21% among 96,000; P33261; AID 778;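 active = CYP2C19 inhibition above a set limit at 5 µM in the primary screen, cut at about 50% in these data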;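 also: plate controls were negative control wells for no effect and 2.5 mM tranylcypromine positive control for full effect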
Starred values were filed as active, the others as inactive; . = no result given.

SMILES	sEH activator	sEH inh	CYP2C9 activ	CYP2C9 inhib	CYP2C19 act	CYP2C19 inh
Cc1ccc(Cn2c(CN(C)Cc3ccccc3)nc3c2c(=O)n(C)c(=O)n3C)cc1	9	-9	0.1	94*	0.2	78*
c1cn2c(NC3CCCC3)c(-c3ccc(N4CCOCC4)cc3)nc2cn1	23	-18	0	98*	0	95*
CCOC(=O)C1C2C=CC3(CN(C4CCCC4)C(=O)C13)O2 (stereo unspecified)	.	.	1.1	-10	0.9	11
COc1ccc(NC(=O)C2CCN(c3cc(C)nc(-c4ccccc4)n3)CC2)cc1	-72	72	0.9	10	0.8	17
CC1CCN(C(=O)CSCc2ccc(Cl)cc2)CC1	7	-7	1.1	-7	0.8	20
CCN=c1scc(-c2ccco2)n1/N=C/c1ccc(O)cc1	-17	16	1.1	-11	0.9	10
CC1CCCCC1NC(=O)CSc1nc2ccccc2c(=O)n1Cc1ccco1 (stereo unspecified)	.	.	1	4	0.9	14
CCOC(=O)Cn1nc(-c2ccccc2)ccc1=O	10	-11	0.9	6	0.8	19
CC(C)(C)c1cc(Br)ccc1OCC(=O)Nc1ncn[nH]1	-10	10	0.7	34	0.5	54*
CCCn1c(CNc2ccccc2O)nc2ccccc21	-3	5	0.7	28	0.5	51*
CCOC(=O)C1=C(C)NC(=O)NC1c1ccc(OCC(=O)N2CCCCC2)cc1 (stereo unspecified)	.	.	0.8	21	1	5
Clc1ccc(OCCn2cnc3ccccc32)c(Cl)c1	-2	0	.	.	.	.
CCCCC(=O)Nc1ccnc(-c2cccnc2)n1	-4	6	0.2	76*	0	98*
COc1ccc(S(=O)(=O)N2CCCN(Cc3cccc(F)c3)CC2)cc1	-12	10	1.6	-55	0.4	60*
O=C(NCc1ccc2c(c1)OCO2)c1cnc2n(c1=O)CCS2	8	-8	1.1	-14	0.8	24
Cc1ccc(C(=O)Nc2cc(C(F)(F)F)ccc2N2CCCCC2)cc1[N+](=O)[O-]	8	-7	0.7	26	0.5	46
Cc1ccc(NC(=O)CCC(=O)NNC(=O)c2cccs2)c(C)c1	6	-4	1.1	-6	1.1	-7
CC1/C(=N/O)CC(c2ccccc2)N(C)C1c1ccccc1 (stereo unspecified)	22	-19	.	.	.	.
COC(=O)c1ccc(-n2nnnc2SCC(=O)Nc2cc(OC)ccc2OC)cc1	-4	4	0.9	11	0.9	14
O=C(CSc1nc2cc(Cl)ccc2s1)N1CCCc2ccccc21	-2	1	0.4	62*	0.6	44
Cc1ccccc1NC(=O)C1CCCN1C(=O)NC1CCCCC1 (stereo unspecified)	-15	14	1.1	-10	1.1	-9
Clc1ccc(OCCN2CCOCC2)cc1Cl	-5	5	1	1	0.7	32
O=C(NCCc1csc(-c2cccnc2)n1)c1ccco1	6	-8	0.9	13	0.9	10
COc1ccccc1C(CCN(Cc1cccs1)C(C)=O)c1ccco1 (stereo unspecified)	0	2	0.1	90*	0.1	92*
Brc1ccc(OCCOCCOc2cccc3cccnc23)cc1	58*	-54	.	.	.	.
SMILES	sEH activator	sEH inh	CYP2C9 activ	CYP2C9 inhib	CYP2C19 act	CYP2C19 inh
CN1CCN(C2=C(Cl)C(=O)N(CCc3ccccc3)C2=O)CC1	-5	7	0.9	14	0.4	56*
CC(=O)N1CCc2cc(C(=O)CN3CCN(c4cccc(Cl)c4)CC3)ccc21	.	.	0.2	84*	0.7	32
CC1CCN(c2ccc(C(=O)NCCc3ccccc3)cn2)CC1	.	.	0.3	67*	0.9	11
COc1cc2c(cc1OC)CN(CC(=O)NC(=O)NCc1ccco1)CC2	-6	7	1	-1	1	-1
COc1ccc(Cc2nn3c(Cn4nnc5ccccc54)nnc3s2)cc1	4	-1	0.2	79*	0.1	87*
Cc1c(C(=O)NC(C)CN2CCCCC2)oc2ccccc12 (stereo unspecified)	8	-4	1	-2	1	3
CCc1nc(SCC(=O)Nc2ccnc3ccccc23)n[nH]1	-2	2	0.8	19	1	2
CCCCCn1c(=O)c(C(=O)OCC)c(O)c2ccccc21	.	.	1	4	1	-4
Nc1cc(C(=O)OCC(=O)NCc2ccco2)ccc1Cl	-13	13	0.6	44	0.4	60*
Cn1c(=O)n(Cc2ccc(Cl)cc2)c2ccccc21	-11	11	0.7	34	0.2	76*
Cc1cc(C)nc(SCCS(=O)Cc2ccc(Cl)cc2)n1 (stereo unspecified)	-7	6	0.8	22	0.2	81*
CCc1nc(SCc2cccnc2)c(C#N)cc1C	2	1	0.7	32	0.4	57*
O=C(CCc1ccccc1)NNC(=O)C1CCCCC1	2	0	1	0	1	3
Cc1nc(N2CCN(Cc3ccccc3)CC2)nc2c1C(=O)CC(c1ccco1)C2 (stereo unspecified)	5	-3	0.5	54*	0.6	40
CCOc1ccc(NC(=O)CSc2nc(C)cc(C)n2)cc1	-13	17	.	.	.	.
COc1ccccc1OCc1nc(Cc2ccc(Cl)cc2)no1	-6	5	1.3	-33	0.1	94*
CCCCOC(=O)C1Cc2ccccc2C(=O)O1 (stereo unspecified)	1	0	0.8	24	0.2	85*
Cc1ncoc1C(=O)Nc1ccc2c(c1)OCCO2	-2	-1	0.8	16	0.6	35
C=CCn1c(SC(C)C(=O)NCCC2=CCCCC2)nc2ccccc2c1=O (stereo unspecified)	6	-4	0.4	56*	0.5	47
O=C(NCCC1=CCCCC1)C(=O)NCc1ccccc1Cl	-8	10	0.9	13	1	2
O=C(CCCN1C(=O)CCC1=O)Nc1ccccc1F	7	-7	0.8	20	0.9	12
N#Cc1nc(COc2ccccc2Cl)oc1N1CCCCCC1	4	-4	.	.	.	.
COc1ccccc1N(CC(=O)NC1CCCC1)C(=O)CCC(=O)Nc1cc(C)on1	10	-8	0.3	65*	0.4	63*
CC1Cc2ccccc2N1CC(=O)NC(=O)NCc1ccco1 (stereo unspecified)	8	-8	0.4	55*	0.2	83*
CCOC(=O)C1=C(Nc2ccc(Br)cc2)CC(C)(O)C(C(=O)OCC)C1c1ccccc1 (stereo unspecified)	-4	4	1.1	-11	1.1	-10
